# Results taken from article PMC11062922 (Nature Chemical Biology, 2023).
# Key:
# Parameters in all cases: species or system human, MV4-11 + K-562 + COLO205 + SK-N-BE2 + OVCAR-8
# ACOX3 = details: read-out: apparent Kd; compound concentrations: 100 nM and 1000 nM (sheet 'Samples'), CATDS: 4.2441767473343E-3; n = 1
# CDK1 = details: read-out: apparent Kd; compound concentrations: 100 nM and 1000 nM (sheet 'Samples'), CATDS: 4.2052312432732299E-3; n = 1
# FN3K = details: read-out: apparent Kd; compound concentrations: 100 nM and 1000 nM (sheet 'Samples'), CATDS: 4.2262124169733604E-3; n = 1
# GRAMD1A = details: read-out: apparent Kd; compound concentrations: 100 nM and 1000 nM (sheet 'Samples'), CATDS: 3.9512769472384501E-3; n = 1
# MAP3K3 = details: read-out: apparent Kd; compound concentrations: 100 nM and 1000 nM (sheet 'Samples'), CATDS: 4.1000911479265297E-3; n = 1
# MAPK3 = details: read-out: apparent Kd; compound concentrations: 100 nM and 1000 nM (sheet 'Samples'), CATDS: 4.9102061744830498E-3; n = 1
# MAPK7 = details: read-out: apparent Kd; compound concentrations: 100 nM and 1000 nM (sheet 'Samples'), CATDS: 3.9838262564481702E-3; n = 1
# PKMYT1 = details: read-out: apparent Kd; compound concentrations: 100 nM and 1000 nM (sheet 'Samples'), CATDS: 4.7786675943352697E-3; n = 1
# SLC25A5 = details: read-out: apparent Kd; compound concentrations: 100 nM and 1000 nM (sheet 'Samples'), CATDS: 3.4931763386449499E-3; n = 1
# TAOK2 = details: read-out: apparent Kd; compound concentrations: 100 nM and 1000 nM (sheet 'Samples'), CATDS: 4.3468745935786399E-3; n = 1
# PGK1 = details: read-out: apparent Kd; compound concentrations: 100 nM and 1000 nM (sheet 'Samples'), CATDS: 0.13034020177251299; n = 1
# AMPK-alpha1 = details: compound concentrations: 100 nM and 1000 nM (sheet 'Samples')
# CLK1 = details: compound concentrations: 100 nM and 1000 nM (sheet 'Samples')
# DYRK1A = details: compound concentrations: 100 nM and 1000 nM (sheet 'Samples')
# MLK3 = details: compound concentrations: 100 nM and 1000 nM (sheet 'Samples')
# NEK3 = details: compound concentrations: 100 nM and 1000 nM (sheet 'Samples')
# NEK9 = details: compound concentrations: 100 nM and 1000 nM (sheet 'Samples')
# SRC = details: compound concentrations: 100 nM and 1000 nM (sheet 'Samples')
# STK16 = details: compound concentrations: 100 nM and 1000 nM (sheet 'Samples')
# [1] = test system: TYK2(JH2domain-pseudokinase); details: compound concentrations: 100 nM and 1000 nM (sheet 'Samples')
# 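Throughout, for Kinobeads Data: kinobeads ε competition pulldown from cell lysate, compound preincubated 45 min at 4 °C, bound kinases quantified by LC–MS/MS relative to DMSO control.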
structure (smiles),measurement,setting,value
Cn1ncc2c(N)ncnc21 [SKF-18267],potency estimated from few doses,ACOX3,1160 nM
same,potency estimated from few doses,CDK1,1180 nM
same,potency estimated from few doses,FN3K,1170 nM
same,potency estimated from few doses,GRAMD1A,1380 nM
same,potency estimated from few doses,MAP3K3,1260 nM
same,potency estimated from few doses,MAPK3,844 nM
same,potency estimated from few doses,MAPK7,1350 nM
same,potency estimated from few doses,PKMYT1,892 nM
same,potency estimated from few doses,SLC25A5,1950 nM
same,potency estimated from few doses,TAOK2,1100 nM
COc1cccc2c(-c3ccncc3)c(-c3ccc(F)cc3)nn12 [GW468513X],potency estimated from few doses,PGK1,62.3 nM
COc1cc(Nc2ncc3c(C)nc(-c4cc5ccccc5[nH]4)n3n2)cc(OC)c1OC [GW869516X],Kinobeads Data,AMPK-alpha1,no target
same,Kinobeads Data,CLK1,no target
same,Kinobeads Data,DYRK1A,no target
same,Kinobeads Data,MLK3,no target
same,Kinobeads Data,NEK3,no target
same,Kinobeads Data,NEK9,no target
same,Kinobeads Data,SRC,no target
same,Kinobeads Data,STK16,no target
same,Kinobeads Data,[1],no target
